# Screens: PubChem BioAssay, several laboratories
# RmlC RmlD mix = RmlC/RmlD inhibition, mixture screen | RmlC/RmlD coupled enzyme inhibition, 384-well mixture HTS | inhibition, % at 5.5 µM | 0.39% of 110,000 active | AID 1532; in the data active means inhibition above about 30%, passing the limit was not always enough; inconclusive means no clear call, values can overlap the other calls
# HIV RNase H inh-1 = inhibitors of HIV-1 reverse transcriptase RNase H; 1.9% of 65,000 active; RT-RNase H RNA/DNA duplex cleavage, fluorescence; inhibition, % at 10 µM; AID 565; in the data active means inhibition above about 50%
# HIV RNase H inh-2 = confirmation of HIV-1 reverse transcriptase RNase H inhibitors; shares compounds with HIV RNase H inh-1; Recombinant RT RNase H, fluorescent RNA/DNA duplex cleavage; inhibition, % at 10 µM; 39% of 1,000 active; AID 651; in the data active means inhibition above about 48%; inconclusive means no clear call, values can overlap the other calls
# An asterisk follows results filed as active; u = inconclusive; x = not tested or not shown. The full list was thinned out, with hits kept by preference.
SMILES,RmlC RmlD mix,HIV RNase H inh-1,HIV RNase H inh-2
Cc1nn(-c2ccccc2)c2sc(C(=O)C(C#N)c3ccccn3)cc12 (stereo unspecified),x,9.5,x
CCOc1cccc(C=Nc2cc(C)cc(C)c2O)c1O,-6.2,91.3*,73.5*
COc1cc(CNCc2ccccn2)ccc1OCc1cccc(Cl)c1,-18.2,x,x
CC(C)C(c1nnnn1Cc1ccccc1)N(CCCO)Cc1cc2cc3c(cc2[nH]c1=O)OCO3 (stereo unspecified),-12.2,89.0*,11.0
CC1(C)NC(=O)N(CCOCCOc2c(Cl)cc(Cl)cc2Cl)C1=O,-14.6,x,x
CN1CCN(C2=C(Cl)C(=O)N(Cc3ccccc3)C2=O)CC1,11.5,-28.5,x
Cc1ccc(C(=O)CSc2nc3cc(S(=O)(=O)N4CCOCC4)ccc3o2)cc1,4.2,72.4*,22.6
CCCc1cc(C(N)=O)c(NC(=O)C2CCCO2)s1 (stereo unspecified),8.9,76.0*,63.9*
Cc1cccc(NC(=O)c2ccccc2Br)n1,6.8,63.2*,20.3
CN[C@H](CC(=O)O)C(=O)O,0.3,x,x
CC1(C)CC(=O)C(C(c2ccco2)C2C(=O)CC(C)(C)CC2=O)C(=O)C1,-16.2,69.4*,31.6
CCOc1ccc(-c2nn3c(-c4ccccc4)nnc3s2)cc1,-8.8,87.2*,17.2
N#Cc1ccc(-c2cccnc2)nc1SCC(=O)Nc1sc2c(c1C#N)CCC2,-4.9,89.8*,42.0
Cc1ccc(NC(=O)CSc2nc3ccccc3c(=O)n2CCCN2CCCCC2)cc1C,37.8,x,x
CC(=O)c1ccc(C(=O)Nc2nnc(-c3ccc(Cl)cc3)o2)cc1,-11.3,14.0,x
Cc1cc(NC(=O)CSc2nnc(-c3ccncc3)n2N)ccc1Br,-4.2,52.2*,5.2
CNC(=O)[C@@H]1C[C@H]1[C@@H](NC(=O)CNC(=O)OCc1ccccc1)c1ccccc1,-7.7,x,x
Cc1c(S(=O)(=O)N2CCOCC2)c(=O)n(C)c(=O)n1C,5.5,x,x
Cc1ccc(S(=O)(=O)Nc2cc(C)c(O)c(S(=O)(=O)c3ccc(C)cc3)c2)cc1,9.4,x,x
COC(C[C@H](O)CC(=O)[C@H](C)OCc1ccccc1)OC,4.3,x,x
Cn1c2ccccc2c2nnc(SCN3C(=O)c4ccccc4C3=O)nc21,x,-2.0,x
COC(=O)c1ccc(C2=NOC(C)(c3nnc(-c4cccc(Cl)c4)o3)C2)cc1 (stereo unspecified),-1.7,x,x
CC(C)CCOC(=O)C1C(c2ccccc2)C(C(=O)O)C1c1ccccc1 (stereo unspecified),-11.7,x,x
CC(C)(C)c1ccc(-c2nnc3sc(-c4ccncc4)nn23)cc1,-3.2,94.7*,57.6*
O=C(NCCCn1ccnc1)c1ccc(Cl)c(S(=O)(=O)N2CCOCC2)c1,-8.0,4.0,x
SMILES,RmlC RmlD mix,HIV RNase H inh-1,HIV RNase H inh-2
O=C1NCCCC2c3c(cc(Br)c(O)c3Br)OC12N1CCOCC1 (stereo unspecified),-5.4,22.3,x
C=C(C)CSc1nnc([C@@H](NC(=O)OC(C)(C)C)C(C)CC)o1 (stereo partly specified),2.9,-4.4,x
CC(C)c1ccc(O)c(NC(=O)c2cccnc2)c1,10.1,x,x
CN(C)c1ccc(C(=O)Nc2nnc(-c3ccc(Cl)cc3)o2)cc1,4.9,57.1*,31.2
C=CCn1c(Cc2c[nH]c3ccccc23)nnc1SCC(=O)NCc1ccccc1,1.2,x,x
CN(C)CC(C)(C)CNS(=O)(=O)CC12CCC(CC1=O)C2(C)C (stereo unspecified),-14.6,x,x
CCc1ccccc1N1CSC2=C(C#N)C(c3cc(OC)c(OC)cc3OC)CC(=O)N2C1 (stereo unspecified),11.2,78.6*,63.4*
CCCCCCS(=O)Cc1ccccc1 (stereo unspecified),2.0,-2.4,x
COc1ccc(C2=NO[C@@H]3C(=O)N(c4cccc(C)c4C)C(=O)[C@H]23)cc1OC,6.2,6.4,x
O=C(COc1ccc(Br)cc1)N1CCC(c2ccccc2)C1 (stereo unspecified),-10.8,x,x
CCSc1nnc(NC(=O)c2csc3c2CCCC3)s1,6.1,62.5*,u
CCOC(=O)c1c(NC(=O)CSc2nnnn2C)sc(CC)c1C,-10.2,-46.3,x
CC1(C)C(=O)C2(CCCC2)C(=O)OC1c1ccco1 (stereo unspecified),14.1,-4.2,x
CCn1c2ccccc2c2nc3cc(S(=O)(=O)N4CCOCC4)ccc3nc21,x,98.3*,52.1*
